Compound activity: PubChem, National Center for Advancing Translational Sciences (NCATS)
Compounds with a hit are over-represented: about 3.6% of the library has one in this group of screens.
ClpP mod – qHTS Assay for Activators of ClpP; purified B. subtilis ClpP, FRET peptide cleavage, 20 min; Potency, µM (titrated, usually from 57.5 µM), without a hit: at the top dose activity change, negative = active; ATP-dependent Clp protease proteolytic subunit (Bacillus subtilis (strain 168)), P80244; hit rate 1.9% among 340,000; active = well fitted falling curve with a large enough effect; inconclusive = small, poorly fitted or top-dose-only effect; inactive = no such curve, though single readings can be large or run the other way; also: the source files actives as falling curves though it sought activators and does not explain the sign; nearly all actives have a fitted effect of over 65% in size
Target sequence (P80244 whole entry, looked up): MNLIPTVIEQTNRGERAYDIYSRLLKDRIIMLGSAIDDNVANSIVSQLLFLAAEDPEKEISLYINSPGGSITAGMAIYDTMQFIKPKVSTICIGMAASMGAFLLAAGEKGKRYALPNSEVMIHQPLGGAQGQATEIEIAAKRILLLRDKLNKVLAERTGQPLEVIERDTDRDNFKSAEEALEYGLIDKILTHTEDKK
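Buffer: 100 mM Tris/HCl pH8, 100 mM KCl, 0.05% low protease BSA, 2.5% glycerol, 0.01% Tween-20. ClpP 10 microg/mL final; 20 min RT; delta FRET normalized to ADEP and DMSO controls.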
aSyn yeast inh – alpha-synuclein toxicity inhibition in yeast; hit rate 0.14% among 370,000; Yeast expressing alpha-synuclein, growth rescue, BacTiter-Glo, 24 h; Potency, µM (doses to about 46.1 µM), for inactives: top-dose growth rescue (activation), most hits filed as activators; AID 652106; also: % of control where 0% means no effect; nearly all actives have a fitted effect of over 65% in size
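Galactose-induced alpha-syn yeast (OD600=0.02, raffinose-pregrown) + pinned cpd, 24 hr, 30 deg C; growth by BacTiter-Glo luminescence. Growth restoration scores as activation.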
Abeta yeast res – A-beta toxicity reversal in yeast | hit rate 0.063% among 410,000 | yeast expressing A-beta42, growth rescue, OD600, 48 h; response scale: 0% DMSO, 100% iron-clioquinol control | AID 1347071 | Potency, µM (top dose mostly 46.1 µM), usual class: activators; also: nearly all actives have a fitted effect of over 55% in size
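Yeast A-beta toxicity model in growth medium with pinned compounds, 48 h at 30 C; growth read as absorbance at 600 nm. Normalized to FeCl3/clioquinol equimolar mix (positive) and DMSO (negative).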
FUS suppressor – suppressors of FUS proteinopathy in yeast; S. cerevisiae FUS-expressing, growth rescue, OD600, 24 h; hit rate 0.24% among 390,000; AID 1347120; Potency, µM (series often up to 76.6 µM), hits mostly activators;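 also: plate controls were DMSO vehicle for no effect and reference control for full effect; nearly all actives have a fitted effect of over 55% in size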
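Read-out: OD at 600 nm after 24hr at 30C, reporting rescue of FUS-induced yeast toxicity. Cells at OD 0.005 in galactose (2%) minimal medium; compounds tested in a dilution series; CP55940 titration from 92uM final as control.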
MmCpn inh – M. maripaludis TRiC chaperonin inhibition | purified Mm-Cpn ATPase, ADP Transcreener TR-FRET | Potency, µM (doses to about 76.9 µM), for the others: at the top dose activity, negative = inhibition, usual class: inhibitors | hit rate 0.031% among 330,000 | AID 504842; also: % is scaled to controls: 0 for no effect and ±100 for the full control effect; nearly all actives have a fitted effect of over 80% in size
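ATPase read-out: TR-FRET ADP immunoassay (anti-ADP Eu cryptate vs ADP-d2), ex 320 nm, em 590/665 nm; signal drops as ADP forms. Enzyme 25 nM, ATP 10 uM, 30 min at 37°C after 10 min compound preincubation.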
TDP-43 yeast inh – TDP-43 toxicity inhibition in yeast; TDP-43 expressing yeast growth rescue, BacTiter-Glo, 24 h; Potency, µM (titrated, usually from 46.1 µM), for inactives: at the highest dose growth rescue (activation), hits mostly activators; hit rate 1.8% among 410,000; AID 652104; also: % of control where 0% means no effect; nearly all actives have a fitted effect of over 50% in size
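Growth rescue of TDP-43-toxic yeast measured as ATP luminescence (BacTiter-Glo). Cells grown to mid-log in raffinose, induced in galactose at OD600=0.02, exposed to compound 24 hr at 30 deg C.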
Active calls of the source: *; i = inactive; ? = inconclusive; . = not tested or not shown; [ ] = another dose, or the depositor's remark. Unless noted, calls follow the shape of the dose curve; as a rule, active = well fitted curve in the direction sought with a large enough effect; inconclusive = small, poorly fitted or top-dose-only effect, or another doubt; inactive = no such curve, though single readings can be large; an effect the other way counts as inactive or inconclusive. Potency is read from the fitted curve at half-maximal effect.

SMILES | ClpP mod | aSyn yeast inh | Abeta yeast res | FUS suppressor | MmCpn inh | TDP-43 yeast inh
Oc1ccc(COC2CCN(Cc3ccccc3)C2)c2cccnc12 (stereo not given) | . | . | . | . | 2% | .
CN1CCCN(C(=O)Cc2c(Cl)cccc2Cl)c2nc3ccccc3nc21 | -17% | 8% | i | i | 0% | 22µM*
O=C(Nc1cccc(C(F)(F)F)c1)C1Cc2c(-c3ccccc3)ccnc2O1 (stereo not given) | -6% | ? | ? | i | . | 35µM*
O=C(NNC1=C(C(=O)C(F)(F)F)CCC1)c1ccccc1Cl | 28µM* | 16% | i | i | 1% | 16%
COc1cccc(-c2nc(NC(C)C)c3ccccc3n2)c1O | -1% | -2% | i | i | -1% | 20µM*
Cc1ccc(-n2ncc(C(=O)NCc3ccco3)c2C2CCN(C(=O)OC(C)(C)C)CC2)cc1C | -1% | . | i | ? | . | 16%
O=C(Nc1ccccc1F)c1nc(SCc2ccccc2F)ncc1Cl | -5% | . | i | i | . | 11%
Cc1ccc(C(=O)NCCc2ccccc2)cc1S(=O)(=O)N1CCOCC1 | 0% | 1%[1.84 µM] | i | i | 1% | 11%
Cc1ccc(C)c(NC(=O)CSc2nccn2-c2cccc(C)c2C)c1 | 0% | . | i | i | . | ?
CC1CCCN(CCCNC(=O)c2ccc3c(c2)N(Cc2ccc(Cl)cc2)C(=O)c2ccccc2S3(=O)=O)C1 (stereo not given) | -5% | . | i | i | . | 1%
O=S(=O)(c1ccc(Oc2ccc(Br)cc2)cc1)N1CCOCC1 | 0% | -2% | i | i | 1% | 25µM*
Cc1nc(N2CCN(C(=O)COc3ccccc3)CC2)c2c(C)c(C)sc2n1 | 1% | -2% | i | i | -2% | 16µM*
CCOc1ccc(NC(=O)Cn2c(=O)c(CNc3ccc(CC)cc3)cc3cc4c(cc32)OCO4)cc1 | 4% | 2% | i | i | . | 14%
N#CC[n+]1cccc(Br)c1 | -1% | -2% | . | . | . | .
Cc1ccc2nc(-c3ccc(NC(=O)CN4C(=O)NC(C)(c5ccc(OC(F)F)cc5)C4=O)cc3)sc2c1 (stereo not given) | 14µM* | 3% | i | i | -17% | -19%
CCc1ccc(CNC(=O)C(CC)n2nc(C)c3c(C)n(-c4ccccc4)nc3c2=O)cc1 (stereo not given) | 0% | . | i | i | . | -1%
CC1CCCCN1C(=O)CSc1c2c(nc3cc(Cl)ccc13)CCCC2 (stereo not given) | 0% | . | i | i | . | 3%
CC(C)(C)c1ccc(Cn2cnc(-c3ccc([N+](=O)[O-])cc3)c2)cc1 | 10µM* | 4% | i | . | 0% | 32µM*
N#Cc1c(N)[nH]c(=S)c(C#N)c1-c1ccccc1 | -10% | 2% | i | i | -9% | 24%
COc1cccc(-c2nc(-c3ccccn3)no2)c1OC | -2% | -15% | i | i | 2% | 9%
CCOc1cc2c(C#N)c(N3CCNCC3)nc(N)c2c(N)n1 | 35µM* | 1% | i | i | -1% | -6%
O=c1[nH]c2cc3c(cc2cc1C(c1nnnn1Cc1ccccc1)N1CCN2CCCC2C1)OCCO3 (stereo not given) | 25µM* | 3% | i | 18µM* | -4% | -21%
COc1cc(Cl)c(C)cc1NC(=O)CCc1c(C)nc2c3cccnc3nn2c1C | 25µM* | . | i | i | . | 12%
COC(=O)[C@]12C[C@H](CC(=O)NCc3ccc(C)o3)C(=O)N(Cc3ccccc3)C1=C[C@H](COCc1ccccc1)O[C@@H]2C | . | . | . | 35µM* | . | .
CC[C@H](CCCCCC#N)CCC(=O)N(c1ccccc1)c1ccccc1 | . | . | . | i | . | .
SMILES | ClpP mod | aSyn yeast inh | Abeta yeast res | FUS suppressor | MmCpn inh | TDP-43 yeast inh
COC(=O)c1c(NC(=O)c2ccc(S(=O)(=O)N3CCCCC3)cc2)sc2c1CCN(C)C2 | 29% | . | i | i | . | 2%
Cc1ccc2nc(NC(=O)c3nc(SCc4ccccc4C)ncc3Cl)sc2c1 | 2% | . | i | i | . | 8%
COc1cc2cc(CN(Cc3cccs3)C(=S)Nc3ccccc3)c(=O)[nH]c2cc1OC | 10µM* | 5% | i | ? | -7% | ?
CC(Oc1ccccc1)C(=O)Nc1nc2ccc(S(N)(=O)=O)cc2s1 (stereo not given) | 0% | . | i | i | . | 17%[9.22 µM]
CCOC(=O)c1cc(OC(=O)c2ccc(Cl)cc2)n(-c2ccccc2)n1 | -9% | -40% | i | i | . | 5%
COc1cccc2sc3ccc(C#CC4(O)CCCCC4)cc3c(=O)c12 | -6% | -7% | i | ? | -9% | 16µM*
FC(F)(F)c1cc(-c2cccs2)nc(-n2cc(Br)cn2)n1 | 32µM* | 2% | i | i | 0% | ?
CCCCc1ccc(NC(=O)CN(C)CC(=O)Nc2ccccc2Cl)cc1 | . | 27% | ? | 35µM* | -2% | 13%
CCC1CCCN1Cn1cnc2c([nH]c3ccc(OC)cc32)c1=O (stereo not given) | 18µM* | 0% | i | i | -1% | -8%
CCc1ccccc1S(=O)(=O)Cc1ccc(C(=O)NCCc2ccc(Cl)cc2)o1 | -1% | . | i | ? | . | 35µM*
Cc1cc(S(=O)(=O)Nc2ccc3ccccc3c2)c(C)s1 | -2% | 18µM* | i | i | 2% | ?
NC(=O)C1CCN(C2=C(NS(=O)(=O)c3ccccc3)C(=O)c3ccccc3C2=O)CC1 | . | -11% | i | i | -2% | -21%
COc1cc(-c2cc3nc(NCc4cccs4)ccn3n2)cc(OC)c1OC | 5% | -22% | i | i | . | 35µM*
CCCCNC(=O)[C@@H]1CSC2c3ccc(OC)c(OC)c3C(=O)N21 (stereo not given in full) | -28% | 0% | i | i | -1% | -4%
C=C1[C@@H](O)CN(Cc2ccc(OC)cc2)S1(=O)=O | 1% | . | . | . | . | .
C=CCN1C(=O)[C@H](CC(=O)N2CCOCC2)[C@@]2(C(=O)OCC)CCCC=C12 | . | . | . | i | . | .
Nc1ccc(-c2nc3ncccc3o2)cc1 | 4% | 16µM* | ? | i | -8% | 13%
CCn1cc(C(=O)N2CCN(c3ccc(OC)cc3)CC2)c2cc(OC)c(OC)cc2c1=O | -1% | 3% | i | i | 0% | 22%
COc1ccc(OC)c(/C=N/NC(=O)c2csc3ccccc23)c1 | 32µM* | -6% | i | i | 0% | 0%
O=C(NCc1cccs1)C1CCCN(S(=O)(=O)c2ccccc2)C1 (stereo not given) | . | . | . | i | . | .
O=C1NC(Cc2ccccc2)C(=O)N1Cc1ccccc1 (stereo not given) | . | -4% | i | i | . | 9%
COC(=O)c1sccc1NC(=O)Nc1ccccc1Cl | 8% | -10% | i | i | 1% | 11µM*
